Nrf2 ARE act: Nrf2 pathway activation; AREc32 ARE-luciferase reporter (MCF7-derived line), luminescence, 24 h; Potency, µM (doses to about 46.1 µM), for inactives: top-dose activation, hits mostly activators; 410,000 tested, 0.31% active; AID 624171; also: potency is read from the fitted curve at half-maximal effect; % of control where 0% means no effect; nearly all actives have a fitted effect of over 65% in size
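ARE-driven firefly luciferase activity in AREc32 cells measured after a 24 hr compound exposure at 37 deg C, using Steady-Glo reagent and a 30 min room-temperature hold.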
mIDH1 inhibitor: human IDH1 R132H inhibition. AID 602179. IDH1-R132H enzyme, NADPH consumption, diaphorase/resazurin fluorescence. Potency, µM (doses to about 76.6 µM), for the others: at the top dose activity change, negative = inhibition, usual class: inhibitors. 390,000 tested, 0.093% active. O75874; also: potency is read from the fitted curve at half-maximal effect; % is scaled to controls: 0 for no effect and ±100 for the full control effect; nearly all actives have a fitted effect of over 65% in size
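IDH1-R132H (0.5 ug/mL) preincubated 30 min with compound, then NADPH (0.016 mM) and alpha-KG (2 mM) added; 80 min at RT, pH 7.5. Remaining NADPH coupled via diaphorase/resazurin to fluorescence (540/590 nm); concentration-response curves normalized to no-enzyme control.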
A549 tox-1: kills or reduces viability of A549 cells in Nrf2 counter-screen; A549 ARE-Fluc cells, CellTiter-Fluor viability, 18-24 h; Potency, µM (top dose mostly 46 µM), inactives show at the top dose activity change, negative = cytotoxicity, actives largely listed as inhibitors; 390,000 tested, 0.16% active; AID 504648; also: potency is read from the fitted curve at half-maximal effect; % is scaled to controls: 0 for no effect and ±100 for the full control effect
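A549 ARE-Fluc cells in 5% FBS OPTI-MEM, 5000 cells/well, rested 2 h then exposed to compounds in concentration-response for 18-24 h at 37 °C. Viability by CellTiter-Fluor fluorescence (Ex 405/Em 525) after 30 min; luciferase luminescence (BugLite, 15 min, RT) read afterwards.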
LDHA block: inhibitors of human lactate dehydrogenase A | P00338 | purified LDHA, NADH/diaphorase-resazurin fluorescence; active compounds read low | activity change, % (values are at about 110 or 230 µM) | 480,000 tested, 0.15% active; in the data active = activity change below about -30%; inconclusive = mostly about -25% to -30%;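 also: plate controls were DMSO wells for no effect and wells without enzyme for full effect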
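LDH5 2 nM; NADH 0.06 mM, pyruvate 0.2 mM; 200 mM Tris pH 7.4, EDTA, Tween-20; 5 min RT. Detection: diaphorase 0.133 mg/mL + resazurin 37 µM, fluorescence ex540/em590 at 0 and 20 min; normalized to enzyme-free and DMSO wells.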
12-LOX inh: inhibitors of human 12S-lipoxygenase ALOX12 | 580,000 tested, 1.1% active | Potency, µM (highest dose often 108 µM), without a hit: top-dose activity change, negative = inhibition, usual class: inhibitors | P18054 | AID 1671190 | purified 12hLO, xylenol orange hydroperoxide absorbance; also: potency is read from the fitted curve at half-maximal effect; % is scaled to controls: 0 for no effect and ±100 for the full control effect
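Hydroperoxide product was detected by ferrous iron/xylenol orange as the 573 to 405 nm absorbance ratio. Arachidonic acid at 40 uM (final) was turned over for 30 min at room temperature by 150 nM human 12hLO, pH 7.0 Hepes buffer, after 15 min compound preincubation.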
Nrf2 inh: Nrf2 pathway inhibition | A549 ARE-Fluc reporter, luciferase luminescence, 18-24 h | Potency, µM (doses to about 46 µM), without a hit: at the top dose activity change, negative = inhibition, usual class: inhibitors | 360,000 tested, 2.1% active | AID 504444; also: potency is read from the fitted curve at half-maximal effect; % is scaled to controls: 0 for no effect and ±100 for the full control effect; nearly all actives have a fitted effect of over 60% in size
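In this cell-based qHTS, ARE-driven firefly luciferase in A549 cells reports Nrf2 activity; the luminescent signal after BugLite lysis is the measured value, with a prior CellTiter-Fluor read for cell health.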
FLuc counter 3: counter-screen for Nrf2 inhibitors: firefly luciferase enzyme inhibition | 1,400 tested, 4% active | Potency, µM (top dose mostly 57.5 µM), for inactives: at the top dose activity change, negative = inhibition, hits mostly inhibitors | purified firefly luciferase, luminescence inhibition | shares compounds with Nrf2 inh; also: potency is read from the fitted curve at half-maximal effect; % is scaled to controls: 0 for no effect and ±100 for the full control effect; nearly all actives have a fitted effect of over 65% in size
Target sequence (P08659 whole entry, looked up): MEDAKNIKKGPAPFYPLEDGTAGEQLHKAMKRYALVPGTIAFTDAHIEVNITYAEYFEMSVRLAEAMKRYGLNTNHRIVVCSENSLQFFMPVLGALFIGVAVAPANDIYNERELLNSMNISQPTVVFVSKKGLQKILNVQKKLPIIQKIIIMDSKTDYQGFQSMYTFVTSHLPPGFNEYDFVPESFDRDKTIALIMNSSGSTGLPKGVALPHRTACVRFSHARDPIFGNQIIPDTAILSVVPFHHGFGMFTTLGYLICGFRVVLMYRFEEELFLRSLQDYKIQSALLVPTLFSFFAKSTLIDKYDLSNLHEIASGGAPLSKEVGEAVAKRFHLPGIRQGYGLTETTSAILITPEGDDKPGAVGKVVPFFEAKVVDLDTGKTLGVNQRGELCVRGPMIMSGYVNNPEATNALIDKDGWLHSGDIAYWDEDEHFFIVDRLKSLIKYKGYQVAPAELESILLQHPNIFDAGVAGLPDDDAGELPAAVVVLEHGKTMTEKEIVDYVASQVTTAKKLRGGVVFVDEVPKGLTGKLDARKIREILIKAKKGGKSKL
A549 tox-2: A549 cytotoxicity, Nrf2 inhibitor counterscreen; shares compounds with Nrf2 inh; A549 ARE-Fluc cells, cytotoxicity counterscreen; Potency, µM (titrated, usually from 46.1 µM), inactives show at the top dose activity change, negative = cytotoxicity, most hits filed as inhibitors; 1,400 tested, 2% active; AID 720523;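 also: potency is read from the fitted curve at half-maximal effect; cells exposed to compounds for 18 to 24 hours; % is scaled to controls: 0 for no effect and ±100 for the full control effect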
ARE-Fluc inh: confirmation of Nrf2 inhibitors in A549 ARE reporter cells; shares compounds with Nrf2 inh; A549 ARE-firefly luciferase reporter, luminescence; Potency, µM (titrated, usually from 46.1 µM), for the others: at the top dose activity change, negative = inhibition, hits mostly inhibitors; 1,400 tested, 74% active; AID 720524; also: potency is read from the fitted curve at half-maximal effect; % is scaled to controls: 0 for no effect and ±100 for the full control effect; nearly all actives have a fitted effect of over 65% in size
Starred values were filed as active, the others as inactive; i = inactive; ? = inconclusive; . = no result shown. The list is not random: actives were taken first. Their share in the collection is about 2.7%. Unless noted, calls follow the shape of the dose curve; as a rule, active = well fitted curve in the direction sought with a large enough effect; inconclusive = small, poorly fitted or top-dose-only effect, or another doubt; inactive = no such curve, though single readings can be large; an effect the other way counts as inactive or inconclusive.

SMILES	Nrf2 ARE act	mIDH1 inhibitor	A549 tox-1	LDHA block	12-LOX inh	Nrf2 inh	FLuc counter 3	A549 tox-2	ARE-Fluc inh
O=C(NNc1ccnc2cc(Cl)ccc12)C1CCCCC1	1%	-4%	-17%	-5	?	3.3µM*	?	-13%	2.6µM*
Cc1ccc(S(=O)(=O)Nc2ccc(Cl)cc2C(=O)c2ccccc2)cc1	3%	6%	-24%	-3	-16%	5.8µM*	2%	10%	-2%
C(=N\N(Cc1ccccc1)c1ccccc1)/c1cccnc1	0%	0%	0%	1	?	12%	.	.	.
CCN=c1scc(-c2ccc3c(c2)NC(=O)CO3)n1N=C1CCCC1	16%	2%	-16%	2	?	16µM*	-10%	-12%	7.3µM*
COc1cccc(CNc2nc(NCc3cccc(OC)c3)n(S(=O)(=O)c3ccc(C)cc3)n2)c1	.	.	.	0	?	.	.	.	.
NC(=S)N/N=C/c1ncc(C(F)(F)F)cc1Cl	10%	-5%	?	4	.	4.1µM*	-1%	?	5.2µM*
COc1ccccc1Nc1nc(-c2sc(NC(=O)C(C)(C)C)nc2C)cs1	1%	-22%	-4%	0	?	7.3µM*	?	-18%	21µM*
COc1ccccc1C(=O)Nc1nc(-c2ccc(S(=O)(=O)N3CCOCC3)cc2)cs1	-1%	-2%	-28%	-4	8%	5.2µM*	-12%	-17%	1.3µM*
COC(=O)c1ccc(S(=O)(=O)N(Cc2ccc(C(=O)NC3CC3)cc2)C2CC2)cc1	.	.	.	6	-6%	.	.	.	.
CN(CCCNC(=O)c1nc2ccccc2c(=O)[nH]1)C(=O)c1cccc(Cl)c1	.	.	.	7	?	.	.	.	.
CCOC(=O)c1ccc(S(=O)(=O)N2CCN(C(=O)c3nn(C)c(=O)c4ccccc34)CC2)cc1	0%	-7%	6%	-17	-14%	10%	.	.	.
COc1ccc(CCCc2nnc(SCC(=O)NN)o2)cc1	-1%	2%	-1%	-4	14%	0%	.	.	.
Cn1c(=O)c2c(nc(N3CCCC3)n2Cc2cccc(Br)c2)n(C)c1=O	.	.	.	-11	3%	.	.	.	.
O=C(CNc1cccc2ccccc12)N/N=C/c1ccc[nH]1	4%	-2%	-8%	0	i	3.7µM*	?	-18%	2.9µM*
C[n+]1c2n(c3ccccc31)N=C(c1ccc(Br)cc1)CS2	?	2%	-14%	7	?	?	.	.	.
Cn1c(=O)c2c(nc(NCCCO)n2C/C=C/c2ccccc2)n(C)c1=O	3%	13%	-3%	-2	-10%	.	.	.	.
C=CC[n+]1ccc(/C=C2\C=Cc3cc(C)ccc3N2CC)c2ccccc21	-4%	10%	?	9	.	7.3µM*	?	?	.
COCC(C)n1c(-c2ccc3c(c2)NC(=O)CO3)csc1=Nc1ccc(OC(F)F)cc1 (centres undefined)	12%	0%	?	-1	?	10µM*	0%	-26%	9.2µM*
CN(C)CC1CCC/C(=C\c2ccc(OC(=O)/C=C/c3ccccc3)cc2)C1=O (centres undefined)	21%	6%	4%	2	?	1%	.	.	.
Cc1ccc(NC(=S)NC(=O)c2ccc(F)cc2)cc1S(=O)(=O)Nc1ccccc1Cl	2%	-2%	?	-1	5µM*	7.3µM*	-10%	-12%	?
CCS(=O)(=O)N1CCN(c2ccc(N3CCCCC3)nn2)CC1	.	.	.	1	?	.	.	.	.
CCCCN(Cc1ccccc1)c1ccc(NS(=O)(=O)c2cccs2)cc1C(=O)O	.	.	.	5	?	.	.	.	.
Cc1ncoc1C(=O)NC1CCCc2c1cnn2-c1ccc(C(C)(C)C)cc1 (centres undefined)	0%	5%	?	0	498%	2.3µM*	?	-6%	5.2µM*
CC1(C)CC2CC(C)(CN2C(=O)COC(=O)c2ccccc2C(F)(F)F)C1 (centres undefined)	0%	10%	-14%	1	-20%	3.7µM*	0%	-1%	-24%
COC(=O)c1ccc(Cn2cnc3c(cnn3-c3ccc(F)cc3)c2=O)o1	0%	9%	-1%	2	0%	2%	.	.	.
SMILES	Nrf2 ARE act	mIDH1 inhibitor	A549 tox-1	LDHA block	12-LOX inh	Nrf2 inh	FLuc counter 3	A549 tox-2	ARE-Fluc inh
CC(=O)O[C@]1(C(C)=O)CCC2C3C=C(C)C4=CC(=O)CC[C@]4(C)C3CC[C@@]21C (some centres undefined)	0%	0%	-7%	1	2%	0.26µM*	-11%	-8%	1.2µM*
O=C(CSc1ncnc2c1cnn2-c1ccc(F)cc1)NC1CCCC1	1%	-1%	1%	-7	489%	5.2µM*	-11%	0%	?
CCc1ccc(OC(C)c2nc(-c3ccc(-n4cccc4)cc3)no2)cc1 (centres undefined)	0%	-15%	9%	1	-6%	8.2µM*	1%	3%	8.2µM*
CCCOc1ccccc1NC(=O)c1nn(C)c(=O)c2ccccc12	.	.	.	-1	2%	.	.	.	.
Cn1c(N)c(C(=O)COC(=O)C2(c3ccc(Cl)cc3)CCCC2)c(=O)n(C)c1=O	0%	0%	?	2	0%	18µM*	.	.	.
CCn1cc(S(=O)(=O)N2CCC3(CC2)CC(OCC2CC2)CCO3)cn1 (centres undefined)	.	.	.	.	23%	.	.	.	.
O=C(Cn1cnc2ccccc21)Nc1ccc(SC(F)F)cc1	5%	0%	-17%	-12	-18%	4.1µM*	-20%	-1%	?
CCOC(=O)c1sc(NC(=O)c2cc(-c3ccccc3)nc3ccccc23)c(C#N)c1C	0%	-1%	?	-3	-15%	4.6µM*	11µM*	?	6.5µM*

Screening results (PubChem BioAssay)
